High-throughput results: PubChem BioAssay, National Center for Advancing Translational Sciences (NCATS)
JMJD2A Tudor: JMJD2A Tudor domain (human) inhibition; AlphaScreen JMJD2A-Tudor / H3K4me3 peptide binding; Potency, µM (top dose mostly 114 µM), for inactives: at the highest dose activity change, negative = inhibition, actives largely listed as inhibitors; actives 4.4% (n = 390,000); AID 504339; O75164; also: % is scaled to controls: 0 for no effect and ±100 for the full control effect; nearly all actives have a fitted effect of over 50% in size
G9a inh: inhibitors of human histone lysine methyltransferase G9a; Q96KQ7; G9a H3K9 monomethylation, AlphaScreen, 2 h; Potency, µM (series often up to 102 µM), for inactives: at the highest dose activity, negative = inhibition, hits mostly inhibitors; actives 8.8% (n = 350,000); AID 504332; also: % is scaled to controls: 0 for no effect and ±100 for the full control effect; nearly all actives have a fitted effect of over 75% in size
Target sequence (Q96KQ7 913-1193 limits assumed): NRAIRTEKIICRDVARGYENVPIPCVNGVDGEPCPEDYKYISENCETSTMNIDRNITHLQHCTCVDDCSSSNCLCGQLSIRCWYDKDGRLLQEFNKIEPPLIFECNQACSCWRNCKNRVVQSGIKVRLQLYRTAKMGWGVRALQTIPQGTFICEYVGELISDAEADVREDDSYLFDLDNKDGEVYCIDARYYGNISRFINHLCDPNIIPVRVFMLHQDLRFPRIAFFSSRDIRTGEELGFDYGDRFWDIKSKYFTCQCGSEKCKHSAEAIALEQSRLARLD
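Quantitative HTS format: methyltransferase activity on a biotin-tagged H3K9 peptide is measured by AlphaScreen, using a rabbit anti-monomethyl-H3K9 antibody with streptavidin donor and anti-IgG acceptor beads. Final levels are 20 nM enzyme, 500 nM peptide, 20 uM SAM; 2 h RT.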
HP1b binding inh: inhibitors of HP1-beta chromodomain binding to methylated histone tails | P83916 | AlphaScreen HP1-beta / biotin-H3K9me3 peptide binding | Potency, µM (highest dose often 114 µM), for inactives: top-dose activity change, negative = inhibition, hits mostly inhibitors | actives 0.56% (n = 390,000) | AID 540317; also: nearly all actives have a fitted effect of over 70% in size
Target sequence (P83916 whole entry, looked up): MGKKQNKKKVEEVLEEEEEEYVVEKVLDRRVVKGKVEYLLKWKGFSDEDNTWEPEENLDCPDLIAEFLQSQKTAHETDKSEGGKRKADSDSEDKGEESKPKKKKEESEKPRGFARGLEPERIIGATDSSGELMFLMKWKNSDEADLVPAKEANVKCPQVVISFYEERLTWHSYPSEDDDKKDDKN
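AlphaScreen: HP1-beta (50 nM) preformed 30 min with biotin-H3(1-18)K9me3 peptide (50 nM) in PBS pH 7.4, 0.01% Tween-20. Compound added for 30 min at RT, then streptavidin donor/nickel chelate acceptor beads (10 ug/mL) for 30 min.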
L3MBTL1 block: blocks human L3MBTL1; Q9Y468; AlphaScreen L3MBTL1–H3K9me1 peptide binding; Potency, µM (titrated, usually from 57.1 µM), inactives show top-dose activity, negative = inhibition, usual class: inhibitors; actives 0.66% (n = 230,000); AID 485360; also: % is scaled to controls: 0 for no effect and ±100 for the full control effect; nearly all actives have a fitted effect of over 60% in size
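AlphaScreen assay: L3MBTL1 (50 nM final) was preincubated 30 min at room temperature with biotinylated H3(1-15)K9me1 peptide (75 nM final), then 30 min with library compounds; streptavidin donor and nickel chelate acceptor beads (10 ug/mL final) added, 30 min dark.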
Sfp inh: Sfp phosphopantetheinyl transferase inhibition; Q9F4F7; Biochemical Sfp PPTase activity, qHTS; Potency, µM, for the others: largest response in the series, negative = inhibition, hits mostly inhibitors; actives 3.5% (n = 310,000); AID 1490;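 also: the enzyme is Sfp with the accession as filed and its product quenches rhodamine fluorescence; 0% = enzyme reaction without inhibitor and -100% = no enzyme wells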
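With Hepes-Na pH 7.6 buffer containing 10 mM MgCl2, Sfp (15 nM) modified BHQ-2-YbbR (12.5 uM) using rhodamine-CoA (5 uM). Two reads 30 minutes apart at 525/598 nm yielded each well's rate.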
BAZ2B inh: inhibitors of human BAZ2B bromodomain; Q9UIF8; AlphaScreen BAZ2B-H3K14Ac peptide displacement; Potency, µM (doses to about 114 µM), for inactives: at the top dose activity change, negative = inhibition, hits mostly inhibitors; actives 4.4% (n = 360,000); also: % is scaled to controls: 0 for no effect and ±100 for the full control effect; nearly all actives have a fitted effect of over 60% in size
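BAZ2B (50 nM) with biotin-H3(5-23)K14Ac peptide (50 nM) in PBS pH 7.4, 0.01% Tween-20, preformed 30 min, then compound 30 min at room temperature; top concentration 110uM. AlphaScreen streptavidin donor/nickel chelate acceptor beads (10 ug/mL final), 20 min dark, signal read.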
The depositor's hits bear a star; ? = inconclusive; · = no result shown; ! = not active in a repeat; [ ] = remark or other dose. Only some compounds are listed: those with a hit (about 12% of all), similar ones and a draw of the others. Calls follow the shape of the dose curve; as a rule, active = well fitted curve in the direction sought with a large enough effect; inconclusive = small, poorly fitted or top-dose-only effect, or another doubt; inactive = no such curve, though single readings can be large; an effect the other way counts as inactive or inconclusive. Potency is read from the fitted curve at half-maximal effect.

SMILES	JMJD2A Tudor	G9a inh	HP1b binding inh	L3MBTL1 block	Sfp inh	BAZ2B inh
C#CCOCCOCCOCCNc1nc(N2CCN(C(=O)[C@H](CCCCN)n3cc([C@@H](N)[C@H](C)CC)nn3)CC2)nc(N2CCN(C(=O)[C@H](CCC(=O)O)n3cc([C@@H](N)CCSC)nn3)CC2)n1	79.4µM*	·	15.9%	0.6%	·	·
N#Cc1cc2c(nc1SCc1ccccc1)CCCCC2	13.0%[11.4 µM]	226.8%	98.7%	10.5%	-14.1%	91.0%
CCC(Sc1nc2ccccc2s1)C(=O)Nc1cc(C)on1 (stereo not given)	0.3%	13.0%[59 µM]	65.2%	7.0%	-3.4%	8.7%
COc1ccc(S(=O)(=O)NCCc2ccco2)cc1OC	-10.7%	39.0%	44.0%	·	3.2%	-5.4%[57.1 µM]
O=C(Nc1cccc2ccccc12)c1ccccc1NS(=O)(=O)c1cccc2cccnc12	-15.7%	?	12.2%	0.8%	9.8%	-1.0%
CN(CC(=O)Nc1cccc(F)c1)C(=O)c1cccc(N2C(=O)CCC2=O)c1	-10.5%	22.6%[59 µM]	17.8%	-0.2%	·	13.9%
C/C(=N/NS(=O)(=O)c1ccc(C)cc1)c1c(O)c2ccccc2oc1=O	-12.8%	50.1µM*	15.0%	·	10.8%	-18.3%
O=C(CCN1C(=O)/C(=C/c2ccc(Cl)cc2)SC1=S)NCCCn1ccnc1	-4.3%	?	47.0%	·	2.6%	39.8µM*
CCc1ccc(S(=O)(=O)Nc2cccc(-c3ccc(N4CCOCC4)nn3)c2)cc1	-13.7%	5.4%[59 µM]	18.6%[57 µM]	·	·	-12.0%
O=C(CSc1n[nH]c(-c2ccc(F)cc2)n1)N1CCN(c2ccc(F)cc2)CC1	-22.1%	-23.4%[59 µM]	13.2%[57 µM]	·	·	-17.1%
CCN(C(=O)CN1CCN(C)CC1)c1cccc2ccccc12	1.78µM*	1.78µM*	?	-5.3%	-12.6%	31.6µM*
COCCNC(=S)N=Nc1c(O)[nH]c2ccc([N+](=O)[O-])cc12	25.1µM*	·	14.5%	-11.7%	13.1%	-3.9%
COc1cccc(-c2nc(N3CCCCC3)c3ccccc3n2)c1O	35.5µM*	·	?	·	·	·
CCC(C)N(C)C1CCN(C(=S)Nc2cccc(SC)c2)CC1 (stereo not given)	-25.0%	?	16.0%	·	56.2µM*	-12.3%
Cc1cccc(Cn2c(=O)n(Cc3ccccc3)c(=O)c3c2c2cc(C)ccc2n3C)c1	10.3%	-2.7%[59 µM]	49.8%	·	·	2.4%
COC(=O)C1(Cc2ccc(O)cc2)OC(=O)C(O)=C1c1ccc(O)cc1 (stereo not given)	56.2µM*	?	-25.9%	·	-26.5%	79.4µM*
COc1ccc(NC(=S)N(C(C)C)C2CCN(C(C)C)CC2)cc1Cl	·	44.7µM*	·	·	?	-1.0%
Cc1cccc(NCc2ccc(N(C)C)cc2)n1	50.1µM*	50.1µM*	?	?	4.4%	39.8µM*
O=C(Oc1ccc(O)cc1)C12CC3CC(CC(C3)C1)C2	56.2µM*	39.8µM*	?	4.4%	-4.6%	-19.6%
COc1cccc(-c2nnc(SCC(=O)OC(C)C)n2Cc2ccco2)c1	-29.5%[11.4 µM]	39.8µM*	-12.6%	-7.8%	2.8%	-4.4%
CS(=O)(=O)c1nc(S(=O)(=O)c2ccc(Cl)cc2)c(NCCCN2CCOCC2)s1	-18.2%	·	71.7%	·	18.7%	-2.2%
CC(C)c1ccc(/C=C/c2[nH]c(=O)[nH]c(=O)c2[N+](=O)[O-])cc1	-2.4%	?	12.1%	-0.4%	7.3%	-29.9%
CCNc1cccc(S(=O)(=O)N2CCN(S(=O)(=O)c3ccc4c(c3)OCCO4)CC2)c1	-35.4%	·	·	·	·	·
Cc1ccc(NC(=O)c2ccc(COc3ccccc3)o2)nc1	-3.4%	4.9%[12.7 µM]	42.9%	·	3.3%	3.4%
